Laboratory results from PubChem BioAssay AID1662 (Broad Institute, 2009).
The campaign covered roughly 300,000 compounds. About 4,000 (1.3%) were called active.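 Rule for the calls: active = mean replicate score, as percent of positive control median, at least 50; inconclusive = mean below 50 but one replicate at or above 50; inactive = mean and every replicate below 50.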 Shown is part of a subset that was picked to be rich in actives.

Experiment: S. pyogenes SKKanGAS growth inhibitors in kanamycin, primary screen, streptokinase expression inhibitor project, SKKanGAS strain, BacTiter-Glo luminescence (AID 1662);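 note: strain carries kanamycin resistance gene driven by streptokinase promoter and grows in 40 µg/ml kanamycin; loss of luminescence reflects streptokinase promoter inhibition or plain growth inhibition; 0% = median of DMSO wells and 100% = positive control at its reference dose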
Settings: 6 h, at 7.5 µM, active compounds read high

SMILES	inhibition
Cc1noc(C)c1CSCC(=O)Nc1ccc(Br)cc1Cl	32.2% (inactive)
O=C(Nc1nnc(C2=COCCO2)o1)c1ccc([N+](=O)[O-])s1	63.4% (active)
COc1ccc(/C=N/NC(=O)C2CC2)c(OC)c1OC	14.5% (inactive)
CN(c1ccccc1)S(=O)(=O)c1cc(C(=O)Nc2nc3ccccc3[nH]2)ccc1Cl	58.3% (active)
CC1COc2ccccc2N1C(=O)c1ccc(F)cc1 (stereo not given)	0.0101% (inactive)
Clc1ccc(C2=CSC3=Nc4cccc5cccc(c45)N23)cc1	58.7% (active)
COc1ccc(-c2nn(-c3ccccc3)cc2/C=N/Nc2ccccn2)cc1OC	16.9% (inactive)
N=c1ccn(CC(=O)NC(N)=O)c2ccccc12	-5.02% (inactive)
Cc1cc(C(=O)CCC(=O)NNC(=O)c2ccccc2O)c(C)s1	12.7% (inactive)
O=C(Nc1ccc(Cl)cn1)Nc1cccs1	-3.53% (inactive)
COc1cccc(CNC(=O)Cc2csc(Nc3nc(=S)[nH]c4ccccc34)n2)c1	5.91% (inactive)
CC1(C(=O)NNC(=S)NCC2CCCO2)CC1(Cl)Cl (stereo not given)	2.55% (inactive)
Cc1ccc(OCc2nnc(SC3CCc4ccccc4C3=O)n2C)cc1 (stereo not given)	1.05% (inactive)
CCCC(CCC(=O)OC)(C(=O)OCC)c1csc(N)n1 (stereo not given)	-8.11% (inactive)
N#C/C(=C(/O)COc1cccc2ccccc12)c1nc2ccccc2[nH]1	7.13% (inactive)
COC(=O)N/N=C/c1ccc(-c2ccc(Cl)c(Cl)c2)o1	-12.4% (inactive)
COc1ccc(-n2cc(-c3ccccc3)c3c(=S)nc[nH]c32)cc1	54.1% (active)
CN(C)CCCN1C(=O)CSC1c1ccc([N+](=O)[O-])cc1 (stereo not given)	2.76% (inactive)
CC(=O)N/C(=N/c1nc(C)cc(C)n1)Nc1ccc(F)cc1F	-6.21% (inactive)
CCCNC(=O)CCn1cc(-c2ccc(OC)cc2)nc1CCN	-0.358% (inactive)
N#Cc1c(-c2ccccc2)nc(SCc2cccc(C(F)(F)F)c2)[nH]c1=O	67.4% (active)
CC(=O)Nc1ccc(S(=O)(=O)Nc2nc(-c3ccc(C(C)(C)C)cc3)cs2)cc1	0.664% (inactive)
O=C(CCN1C(=O)[C@@H]2Cc3ccccc3CN2C1=O)NCc1ccccc1	-1.78% (inactive)
COc1cc(OC)cc(C(=O)NC(=S)N2CCN(c3ccc(C(F)(F)F)cc3[N+](=O)[O-])CC2)c1	86.6% (active)

SMILES	inhibition
Cc1sc2nc(SCCO)n(-c3ccccc3)c(=O)c2c1C	7.52% (inactive)
O=[N+]([O-])c1ccc(O)c(/C=N/Nc2ccccc2[N+](=O)[O-])c1	17.8% (inactive)
CCOc1ccc(-c2n[nH]c(C)c2-c2ccccn2)c(O)c1	-4.57% (inactive)
O=C(CSc1ccc(-c2ccccn2)nn1)Nc1ccccc1	-3.36% (inactive)
COc1ccc(OC)c(NC(=O)c2ccc3c(c2)CCN3S(C)(=O)=O)c1	-4.51% (inactive)
Cc1ccc(NC(=O)c2nc[nH]c2C(=O)N[C@@H](CCCCNC(=O)OC(C)(C)C)C(=O)OC(C)(C)C)cc1	76.8% (active)
COc1ccccc1NC(=O)CSc1nc2sc3c(c2c(=O)n1-c1ccccc1)CCN(C)C3	-17% (inactive)
Nc1nc(NC(=O)/C=C/c2ccc(F)cc2)nn1-c1ccccc1	76.1% (active)
Cc1ccc(Cl)cc1N1CCN(C(=O)c2cccc3c(=O)c(C)c(-c4ccccc4)oc23)CC1	52.6% (active)
COc1cc2cc(C(=O)N/N=C/c3cccc(OC)c3OC)[nH]c2cc1OC	2.92% (inactive)
CCN(CC)S(=O)(=O)c1ccc(N2CCOCC2)c(NC(=O)C2COc3ccccc3O2)c1 (stereo not given)	2.77% (inactive)
Cc1ccccc1-n1c(SCC(=O)Nc2cccc3ccccc23)nc(O)cc1=O	18.6% (inactive)
Cc1ccc(C(CNC(=O)Nc2cccc(C)c2)N2CCN(C)CC2)cc1 (stereo not given)	-5.31% (inactive)
COC(=O)N/N=C/c1cn(CCCOc2ccc(C)cc2)c2ccccc12	8.83% (inactive)
CS(=O)(=O)c1ccc(Cl)c(NC(=O)Nc2ccccc2)c1	-0.376% (inactive)
COc1ccc(C(CNC(=O)c2ccc(S(=O)(=O)Nc3ccccc3C)cc2)N2CCOCC2)cc1 (stereo not given)	-13.5% (inactive)
Cc1ccc(-c2nn(-c3ccccc3)cc2/C=N/NC(=O)c2ccc3c(c2)OCO3)cc1	11.9% (inactive)
CCCCCC(=O)NC(=S)NNC(=O)c1ccc([N+](=O)[O-])cc1	21.9% (inactive)
CC(=O)Nc1ccc(-c2csc(NC(=O)Nc3ccccc3)n2)cc1	0.751% (inactive)
COc1ccccc1Oc1nc(-c2cccnc2)nc2ccccc12	5.74% (inactive)
O=C(Nc1ccccc1F)c1ccc2c(c1)OCO2	2.8% (inactive)
O=C(NCc1ccncc1)C1CCCN(S(=O)(=O)c2ccc(Br)cc2)C1 (stereo not given)	3.53% (inactive)
O=C(Nc1cccc(C(F)(F)F)c1)c1ccc(N2CCNCC2)c([N+](=O)[O-])c1	-0.102% (inactive)
C/C(=N\NC(=S)NC(C)C)c1ccc(C(C)(C)C)cc1	15.9% (inactive)

SMILES	inhibition
COc1ccc(S(=O)(=O)N2CCOCC2)cc1C(=O)Nc1nc2ccccc2s1	1.7% (inactive)
O=C(CN1C(=O)NC2(CCCC2)C1=O)NCC1CCCO1 (stereo not given)	-1.73% (inactive)
Cc1cc(N2C(=O)C(O)=C(C(=O)c3ccc(C)o3)C2c2ccc(OCc3ccccc3)cc2)no1 (stereo not given)	106% (active)
Cc1ccc(SCc2c(C(=O)N/N=C/c3cccnc3)nnn2-c2nonc2N)cc1	3.15% (inactive)
COc1nc(NC2CCCCC2)nc(N2CCCCCC2)n1	75.9% (active)
CCOC(=O)C1(Cc2ccccc2C)CCCN(C(=O)CN2C(=O)CSC2=O)C1 (stereo not given)	5.85% (inactive)
CCOc1cc(-c2cc(-c3ccc(NC(C)=O)cc3)nc(N)c2C#N)ccc1O	83.8% (active)
Cc1ccc(-c2ccc(=O)n(Cc3ccc(F)cc3Cl)n2)cc1	12.7% (inactive)
COc1ccc(OC)c(S(=O)(=O)Nc2cccc(-c3ccc4nncn4n3)c2)c1	-5.29% (inactive)
COc1cnc(-c2ccccn2)nc1Oc1ccc(C(C)(C)C)cc1	78.3% (active)
CS(=O)(=O)c1ccc2nnn(OCC(=O)Nc3cccc(C#N)c3)c2c1	-3.98% (inactive)
COc1ccccc1NC(=O)c1cc(N2C(=O)C3C4CCC(C4)C3C2=O)ccc1Cl (stereo not given)	-15.7% (inactive)
O=[N+]([O-])c1ccc(N(CCO)Cc2ccccc2)c([N+](=O)[O-])c1	4.42% (inactive)
CC(C)(C)c1cc(C(=O)N/N=C/c2ccc([N+](=O)[O-])s2)n[nH]1	51.8% (active)
CCOc1ccc2nc(NC(=O)CSc3nc4c(c(=O)n(C)c(=O)n4C)n3CC)sc2c1	4.34% (inactive)
O=C(/C=C/c1cccc([N+](=O)[O-])c1)N1CCN(Cc2ccccc2)CC1	2.48% (inactive)
Cc1ccc2cccc(S(=O)(=O)N3CCN(c4ccccc4F)CC3)c2n1	-8.1% (inactive)
CN(C)S(=O)(=O)c1cccc(-c2nn(-c3ccccc3)cc2/C=C2\SC(=S)N(CC(=O)O)C2=O)c1	25.2% (inactive)
Cc1nn(C)c(C)c1S(=O)(=O)N1CCC(CO)(Cc2ccc(Cl)cc2)CC1	-2.57% (inactive)
COc1cccc(/C=N/Nc2cc(C)nc(-c3ccccc3O)n2)c1O	64.5% (active)
Cc1[nH]n(-c2cccc(Cl)c2)c(=O)c1-c1ccc(Cl)cc1	39.1% (inactive)
CC(=C1C(=O)c2ccccc2C1=O)N1CCN(c2ccccn2)CC1	1.02% (inactive)
CC(OC(=O)CNC(=O)c1ccc(Cl)c([N+](=O)[O-])c1)C(=O)NCc1ccco1 (stereo not given)	-7.18% (inactive)
CC(=O)N[C@H]1[C@H]([C@H](O)[C@H](O)CO)OC(C(=O)O)=C[C@@H]1O	-0.96% (inactive)

SMILES	inhibition
CCOC(=O)c1cnc(Nc2nc3ccccc3o2)nc1CSC(=S)N1CCCCC1	30.1% (inactive)
CN1CCC(CN)(N2CCN(c3ccccc3)CC2)CC1	-3.22% (inactive)
Cn1ccc(=Nc2ccc(NC(=O)c3ccc(N=c4ccn(C)c5ccc([N+](=O)[O-])cc45)cc3)cc2)cc1	75.8% (active)
O=C(Nc1ccc(-c2csc(Nc3cccc(C(F)(F)F)c3)n2)cc1)c1cccc(C(F)(F)F)c1	98.6% (active)
CCCCn1c(CCCNC(=O)CC)nc2ccccc21	-0.548% (inactive)
CCCC(=O)Nc1nc2ccc(NC(=O)c3cccnc3)cc2s1	-13.3% (inactive)
COc1cc2ccccc2cc1C(=O)Nc1ccncc1	-4.59% (inactive)
O=c1[nH]c(CSc2ccccc2)nc2c1oc1ccccc12	-3.16% (inactive)
COC(=O)c1ccc(Oc2nc(Nc3ccc(F)cc3)nc(N3CCCC3)n2)cc1	18.8% (inactive)
CCC(c1nnc(SCC(=O)NNC(=O)c2ccccc2)n1Cc1ccccc1)N(C)C (stereo not given)	-9.47% (inactive)
COc1ccc(C2CC(c3ccc(C)cc3)Nc3ncnn32)cc1 (stereo not given)	-7.13% (inactive)
CC(=O)c1ccc(N2CCN(C(=O)CCNC(=O)Cn3ccc4ccccc4c3=O)CC2)cc1	0.0785% (inactive)
Cc1c(CN2CCC(n3nccc3NC(=O)CCc3ccccc3)CC2)cnn1C	1.52% (inactive)
Cc1cc(Cl)c2oc(C(=O)N3CCC(O)(c4ccccc4)CC3)c(C)c2c1	64.2% (active)
Cc1sc2nc(SCC(N)=O)n(C)c(=O)c2c1C	-2.36% (inactive)
OCc1ccc(-c2ccccc2)c(-c2ccccc2)c1	-11.9% (inactive)
CCCC(=O)Nc1nc2ccc(NC(=O)c3c(F)c(F)c(OC)c(F)c3F)cc2s1	71.5% (active)
Cn1c(NC(=O)c2ccccc2)nc2ccccc21	51.2% (active)
COCC1CCN(C(=O)C2CCC(=O)N(CC3CCCCC3)C2)CC1 (stereo not given)	-1.21% (inactive)
CC(C)C(=O)Nc1cccc(NC(=S)NC(=O)C(c2ccccc2)c2ccccc2)c1	22.1% (inactive)
CCOC(=O)c1cc2c(=O)n3ccccc3nc2n(CC(C)C)c1=NC(=O)c1c(-c2c(F)cccc2Cl)noc1C	18.2% (inactive)
NNC(=O)c1ccc(COCC(F)(F)C(F)F)cc1	-2.77% (inactive)
Cc1ccsc1C(=O)OCC(=O)c1cc2ccccc2o1	49.9% (active)
